# Experimental data as given in article PMC7862700, “An all-to-all approach to the identification of sequence-specific readers for epigenetic DNA modifications on cytosine”.
# Legend:
# Test in all cases: DAPPL (digital affinity profiling via proximity ligation, sequencing); 10 mM Tris-HCl pH 7.5, 50 mM NaCl, 1 mM DTT, 4% glycerol, room temperature, 30 min; GST-TFs on glutathione beads, 16-mer random dsDNA library, 0.1% formaldehyde crosslink after washing; high values mean tight binding
# FEV = target: T1, FEV (Homo sapiens, UniProt Q99581 1-238); details: protein: recombinant; tags: N-terminal GST; dsDNA, one strand shown
# T1 sequence: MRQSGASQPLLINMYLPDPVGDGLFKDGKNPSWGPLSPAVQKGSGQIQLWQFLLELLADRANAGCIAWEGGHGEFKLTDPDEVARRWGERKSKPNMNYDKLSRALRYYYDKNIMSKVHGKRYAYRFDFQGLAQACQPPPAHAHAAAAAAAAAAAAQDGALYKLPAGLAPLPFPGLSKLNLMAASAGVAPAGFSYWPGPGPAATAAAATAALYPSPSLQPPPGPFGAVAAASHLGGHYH
# In short: (§1)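 After expression in yeast as GST fusions, human transcription factors were bound to glutathione beads, DNA-barcoded and mixed with a tag-only sample. The pools were incubated with 200 nmole of a 16-mer random double-stranded DNA library in Tris/NaCl/DTT/glycerol buffer (30 min, room temperature), washed and crosslinked with 0.1% formaldehyde. Proximity ligation with BsaI/T4 ligase ran for 1 h at 37 °C, before PCR amplification and sequencing on an Illumina NextSeq500. Binding signal is a hexamer's read frequency for a factor divided by its frequency for the tag-only sample.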
# ETV5 = ETV5 (Homo sapiens, UniProt P41161 1-510); details: protein: recombinant; tags: N-terminal GST; dsDNA, one strand shown
# In short: as §1
# HSF1 = HSF1 (Homo sapiens, UniProt Q00613 1-529); details: protein: recombinant; tags: N-terminal GST; chain copies: 3; dsDNA, one strand shown
# In short: as §1
# SPIC = target: T2, SPIC (Homo sapiens, UniProt Q8N5J4 1-248); details: protein: recombinant; tags: N-terminal GST; dsDNA, one strand shown
# T2 sequence: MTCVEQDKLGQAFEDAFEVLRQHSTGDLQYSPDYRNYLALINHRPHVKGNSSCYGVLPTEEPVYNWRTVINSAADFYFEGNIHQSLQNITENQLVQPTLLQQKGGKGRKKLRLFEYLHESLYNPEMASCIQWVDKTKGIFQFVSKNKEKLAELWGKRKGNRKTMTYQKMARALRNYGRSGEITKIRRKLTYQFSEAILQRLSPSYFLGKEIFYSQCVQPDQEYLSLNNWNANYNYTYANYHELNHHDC
# In short: as §1
# ELF4 = ELF4 (Homo sapiens, UniProt Q99607 1-663); details: protein: recombinant; tags: N-terminal GST; dsDNA, one strand shown
# In short: as §1
# ELK4 = target: T3, ELK4 (Homo sapiens, UniProt P28324-2 1-405); details: protein: recombinant; tags: N-terminal GST; dsDNA, one strand shown
# T3 sequence: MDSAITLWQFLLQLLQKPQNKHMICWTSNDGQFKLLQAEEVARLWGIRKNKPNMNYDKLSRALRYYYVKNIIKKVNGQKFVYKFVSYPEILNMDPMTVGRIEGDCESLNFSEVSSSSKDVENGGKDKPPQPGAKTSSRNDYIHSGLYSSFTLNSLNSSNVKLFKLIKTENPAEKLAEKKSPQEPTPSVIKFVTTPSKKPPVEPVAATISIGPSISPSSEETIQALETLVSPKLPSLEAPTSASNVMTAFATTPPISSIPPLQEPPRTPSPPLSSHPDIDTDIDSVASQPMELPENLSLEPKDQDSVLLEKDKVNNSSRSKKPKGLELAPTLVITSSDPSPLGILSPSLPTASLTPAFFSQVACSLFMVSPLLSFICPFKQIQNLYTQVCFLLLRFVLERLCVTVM
# In short: as §1
# ETV2 = target: T4, ETV2 (Homo sapiens, UniProt O00321 1-342); details: protein: recombinant; tags: N-terminal GST; dsDNA, one strand shown
# T4 sequence: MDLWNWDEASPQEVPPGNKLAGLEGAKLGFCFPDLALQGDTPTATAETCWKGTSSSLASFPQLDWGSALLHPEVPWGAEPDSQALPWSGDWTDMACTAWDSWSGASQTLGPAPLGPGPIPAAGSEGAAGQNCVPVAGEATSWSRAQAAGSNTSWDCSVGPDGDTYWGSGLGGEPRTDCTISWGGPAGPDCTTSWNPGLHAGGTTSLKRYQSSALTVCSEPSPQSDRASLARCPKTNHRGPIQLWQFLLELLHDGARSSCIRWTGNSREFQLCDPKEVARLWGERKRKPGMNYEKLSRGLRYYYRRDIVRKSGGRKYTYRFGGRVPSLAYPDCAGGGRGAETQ
# In short: as §1
# ELF3 = target: T5, ELF3 (Homo sapiens, UniProt P78545 1-371); details: protein: recombinant; tags: N-terminal GST; dsDNA, one strand shown
# T5 sequence: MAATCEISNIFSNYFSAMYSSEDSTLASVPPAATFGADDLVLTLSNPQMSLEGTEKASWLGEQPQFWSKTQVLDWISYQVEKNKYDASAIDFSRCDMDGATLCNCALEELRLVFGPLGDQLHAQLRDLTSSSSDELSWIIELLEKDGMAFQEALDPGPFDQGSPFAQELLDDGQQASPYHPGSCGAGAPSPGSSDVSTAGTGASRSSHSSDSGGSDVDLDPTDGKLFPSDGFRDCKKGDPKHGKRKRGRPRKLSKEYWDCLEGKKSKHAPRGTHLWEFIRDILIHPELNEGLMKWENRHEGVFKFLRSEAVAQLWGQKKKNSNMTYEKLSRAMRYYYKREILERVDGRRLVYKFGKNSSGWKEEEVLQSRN
# In short: as §1
# CRX = CRX (Homo sapiens, UniProt O43186 1-299); details: protein: recombinant; tags: N-terminal GST; dsDNA, one strand shown
# In short: as §1
# ETV1 = ETV1 (Homo sapiens, UniProt P50549 1-477); details: protein: recombinant; tags: N-terminal GST; dsDNA, one strand shown
# In short: as §1
# ERF = target: T6, ERF (Homo sapiens, UniProt P50548 1-548); details: protein: recombinant; tags: N-terminal GST; dsDNA, one strand shown
# T6 sequence: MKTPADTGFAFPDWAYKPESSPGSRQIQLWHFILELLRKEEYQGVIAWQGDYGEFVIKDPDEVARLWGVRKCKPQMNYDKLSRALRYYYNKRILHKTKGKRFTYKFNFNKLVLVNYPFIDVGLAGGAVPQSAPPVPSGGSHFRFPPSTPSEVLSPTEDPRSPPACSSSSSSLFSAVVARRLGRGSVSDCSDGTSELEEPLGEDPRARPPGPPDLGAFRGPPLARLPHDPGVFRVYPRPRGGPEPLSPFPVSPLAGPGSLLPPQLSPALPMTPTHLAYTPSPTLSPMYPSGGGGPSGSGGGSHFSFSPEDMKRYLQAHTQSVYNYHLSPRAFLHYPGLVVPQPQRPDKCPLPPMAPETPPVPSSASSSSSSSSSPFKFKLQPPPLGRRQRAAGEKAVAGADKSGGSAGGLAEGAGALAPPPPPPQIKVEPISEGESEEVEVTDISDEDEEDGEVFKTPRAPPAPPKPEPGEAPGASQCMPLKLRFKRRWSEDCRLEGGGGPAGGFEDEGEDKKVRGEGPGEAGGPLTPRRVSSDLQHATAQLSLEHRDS
# In short: as §1
# ETV3L = target: T7, ETV3L (Homo sapiens, UniProt Q6ZN32 1-361); details: protein: recombinant; tags: N-terminal GST; dsDNA, one strand shown
# T7 sequence: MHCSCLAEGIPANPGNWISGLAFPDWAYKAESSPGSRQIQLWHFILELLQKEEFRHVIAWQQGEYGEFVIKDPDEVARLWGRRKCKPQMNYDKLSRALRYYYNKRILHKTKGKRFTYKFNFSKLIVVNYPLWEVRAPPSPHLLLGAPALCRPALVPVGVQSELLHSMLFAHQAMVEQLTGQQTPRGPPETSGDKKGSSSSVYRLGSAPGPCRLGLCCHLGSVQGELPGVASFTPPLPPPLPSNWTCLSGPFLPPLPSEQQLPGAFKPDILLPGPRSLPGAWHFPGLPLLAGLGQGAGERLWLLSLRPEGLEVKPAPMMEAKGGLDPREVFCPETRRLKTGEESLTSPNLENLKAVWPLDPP
# In short: as §1
# ETS2 = target: T8, ETS2 (Homo sapiens, UniProt P15036 1-469); details: protein: recombinant; tags: N-terminal GST; dsDNA, one strand shown
# T8 sequence: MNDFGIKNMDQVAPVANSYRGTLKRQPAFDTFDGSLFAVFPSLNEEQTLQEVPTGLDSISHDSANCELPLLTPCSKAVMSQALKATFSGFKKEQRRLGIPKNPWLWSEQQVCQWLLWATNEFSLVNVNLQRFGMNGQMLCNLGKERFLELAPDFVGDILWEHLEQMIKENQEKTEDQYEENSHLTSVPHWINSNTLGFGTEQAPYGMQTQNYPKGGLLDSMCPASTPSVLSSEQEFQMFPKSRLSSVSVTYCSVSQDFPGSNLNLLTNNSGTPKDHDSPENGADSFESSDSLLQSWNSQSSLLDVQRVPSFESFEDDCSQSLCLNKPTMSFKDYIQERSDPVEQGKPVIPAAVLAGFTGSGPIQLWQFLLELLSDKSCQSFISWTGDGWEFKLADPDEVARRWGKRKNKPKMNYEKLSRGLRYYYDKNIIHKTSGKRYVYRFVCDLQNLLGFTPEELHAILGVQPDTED
# In short: as §1
# SPDEF = target: T9, SPDEF (Homo sapiens, UniProt O95238 1-335); details: protein: recombinant; tags: N-terminal GST; dsDNA, one strand shown
# T9 sequence: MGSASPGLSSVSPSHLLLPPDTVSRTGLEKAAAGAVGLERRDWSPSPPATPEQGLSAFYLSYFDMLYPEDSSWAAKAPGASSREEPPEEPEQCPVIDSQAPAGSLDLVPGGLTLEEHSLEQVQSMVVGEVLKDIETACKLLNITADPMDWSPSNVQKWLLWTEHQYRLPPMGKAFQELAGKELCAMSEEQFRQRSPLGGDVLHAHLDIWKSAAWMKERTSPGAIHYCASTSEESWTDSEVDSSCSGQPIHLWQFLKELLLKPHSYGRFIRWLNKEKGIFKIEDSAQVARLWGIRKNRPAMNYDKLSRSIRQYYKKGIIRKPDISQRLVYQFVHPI
# In short: as §1
# ETV7 = target: T10, ETV7 (Homo sapiens, UniProt Q9Y603 1-341); details: protein: recombinant; tags: N-terminal GST; dsDNA, one strand shown
# T10 sequence: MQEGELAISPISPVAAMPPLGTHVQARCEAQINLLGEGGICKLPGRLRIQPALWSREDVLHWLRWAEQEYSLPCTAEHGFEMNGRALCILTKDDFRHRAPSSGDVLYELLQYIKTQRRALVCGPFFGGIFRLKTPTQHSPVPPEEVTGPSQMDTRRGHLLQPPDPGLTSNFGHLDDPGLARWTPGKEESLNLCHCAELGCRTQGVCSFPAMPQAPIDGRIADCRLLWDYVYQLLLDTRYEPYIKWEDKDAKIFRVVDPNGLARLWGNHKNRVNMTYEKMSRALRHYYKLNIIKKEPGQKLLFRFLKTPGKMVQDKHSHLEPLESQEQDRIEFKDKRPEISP
# In short: as §1
# ELF5 = target: T11, ELF5 (Homo sapiens, UniProt Q9UKW6-2 1-255); details: protein: recombinant; tags: N-terminal GST; dsDNA, one strand shown
# T11 sequence: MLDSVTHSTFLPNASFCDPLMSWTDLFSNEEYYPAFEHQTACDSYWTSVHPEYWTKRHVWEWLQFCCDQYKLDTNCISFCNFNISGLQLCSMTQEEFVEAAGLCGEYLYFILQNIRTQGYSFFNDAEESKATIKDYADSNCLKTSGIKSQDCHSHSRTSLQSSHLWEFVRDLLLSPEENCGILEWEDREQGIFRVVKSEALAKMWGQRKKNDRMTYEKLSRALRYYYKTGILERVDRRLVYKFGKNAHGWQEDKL
# In short: as §1
# ETV3 = target: T12, ETV3 (Homo sapiens, UniProt P41162-2 1-143); details: protein: recombinant; tags: N-terminal GST; dsDNA, one strand shown
# T12 sequence: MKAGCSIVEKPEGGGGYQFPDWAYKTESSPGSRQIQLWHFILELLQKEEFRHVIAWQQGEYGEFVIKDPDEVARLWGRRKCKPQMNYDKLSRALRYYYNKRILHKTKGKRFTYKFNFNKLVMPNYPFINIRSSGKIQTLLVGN
# In short: as §1
# ETV6 = ETV6 (Homo sapiens, UniProt P41212 1-452); details: protein: recombinant; tags: N-terminal GST; dsDNA, one strand shown
# In short: as §1
# ETV5, sequence (P41161 whole entry): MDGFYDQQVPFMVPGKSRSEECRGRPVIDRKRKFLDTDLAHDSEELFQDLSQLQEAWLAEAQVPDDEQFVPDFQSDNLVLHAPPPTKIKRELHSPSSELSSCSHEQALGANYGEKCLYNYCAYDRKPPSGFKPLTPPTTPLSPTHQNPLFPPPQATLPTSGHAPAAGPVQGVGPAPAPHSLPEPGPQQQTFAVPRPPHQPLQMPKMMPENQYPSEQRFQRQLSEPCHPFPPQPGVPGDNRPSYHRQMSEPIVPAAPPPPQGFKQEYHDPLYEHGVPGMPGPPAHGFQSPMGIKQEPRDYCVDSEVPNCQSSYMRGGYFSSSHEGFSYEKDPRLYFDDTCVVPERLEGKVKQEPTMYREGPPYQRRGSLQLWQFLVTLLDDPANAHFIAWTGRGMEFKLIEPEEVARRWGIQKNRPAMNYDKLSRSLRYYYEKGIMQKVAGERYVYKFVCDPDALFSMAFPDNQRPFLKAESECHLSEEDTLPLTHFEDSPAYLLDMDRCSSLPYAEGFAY
# HSF1, sequence (Q00613 whole entry): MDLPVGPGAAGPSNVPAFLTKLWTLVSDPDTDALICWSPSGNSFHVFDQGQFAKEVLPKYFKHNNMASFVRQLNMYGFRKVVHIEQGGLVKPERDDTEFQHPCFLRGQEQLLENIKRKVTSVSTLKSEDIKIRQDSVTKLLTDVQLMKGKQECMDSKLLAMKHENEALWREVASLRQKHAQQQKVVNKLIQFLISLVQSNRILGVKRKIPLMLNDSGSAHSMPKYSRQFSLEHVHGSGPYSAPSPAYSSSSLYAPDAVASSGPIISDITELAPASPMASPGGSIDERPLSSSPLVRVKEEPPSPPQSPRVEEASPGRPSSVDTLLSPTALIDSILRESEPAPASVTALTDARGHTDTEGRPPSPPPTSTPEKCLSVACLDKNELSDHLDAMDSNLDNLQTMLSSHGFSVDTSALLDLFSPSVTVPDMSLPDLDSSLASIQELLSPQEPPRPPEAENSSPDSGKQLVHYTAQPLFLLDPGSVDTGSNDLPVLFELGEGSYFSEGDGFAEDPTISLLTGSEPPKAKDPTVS
# ETV6, sequence (P41212 whole entry): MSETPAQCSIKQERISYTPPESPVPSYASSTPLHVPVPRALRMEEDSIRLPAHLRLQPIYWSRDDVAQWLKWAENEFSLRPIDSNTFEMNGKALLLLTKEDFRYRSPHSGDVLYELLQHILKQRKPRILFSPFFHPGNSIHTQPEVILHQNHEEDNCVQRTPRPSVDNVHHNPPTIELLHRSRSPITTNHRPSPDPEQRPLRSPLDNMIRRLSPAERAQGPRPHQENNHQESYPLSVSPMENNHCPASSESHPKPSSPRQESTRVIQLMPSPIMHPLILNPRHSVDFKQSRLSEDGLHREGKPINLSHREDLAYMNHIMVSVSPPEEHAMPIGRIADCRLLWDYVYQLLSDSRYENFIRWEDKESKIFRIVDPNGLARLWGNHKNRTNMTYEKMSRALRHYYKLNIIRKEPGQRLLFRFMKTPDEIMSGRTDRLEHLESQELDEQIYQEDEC
# ELF4, sequence (Q99607 whole entry): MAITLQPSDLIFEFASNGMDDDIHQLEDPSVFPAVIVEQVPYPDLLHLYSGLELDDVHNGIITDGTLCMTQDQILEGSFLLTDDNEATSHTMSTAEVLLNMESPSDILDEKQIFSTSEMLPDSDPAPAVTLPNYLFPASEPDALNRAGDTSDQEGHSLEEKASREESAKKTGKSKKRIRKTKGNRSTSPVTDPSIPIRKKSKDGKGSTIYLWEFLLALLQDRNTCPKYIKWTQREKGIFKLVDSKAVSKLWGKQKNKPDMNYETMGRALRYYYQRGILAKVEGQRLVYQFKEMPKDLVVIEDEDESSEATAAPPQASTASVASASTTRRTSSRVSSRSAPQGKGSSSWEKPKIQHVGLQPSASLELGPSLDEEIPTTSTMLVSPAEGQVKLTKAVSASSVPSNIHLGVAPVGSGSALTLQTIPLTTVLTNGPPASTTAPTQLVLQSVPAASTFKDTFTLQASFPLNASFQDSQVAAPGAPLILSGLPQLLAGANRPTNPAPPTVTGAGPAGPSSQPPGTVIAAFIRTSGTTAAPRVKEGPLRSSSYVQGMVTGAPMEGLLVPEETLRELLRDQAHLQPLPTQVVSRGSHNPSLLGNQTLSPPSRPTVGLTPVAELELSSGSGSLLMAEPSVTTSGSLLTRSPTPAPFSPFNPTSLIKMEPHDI
# ETV1, sequence (P50549 whole entry): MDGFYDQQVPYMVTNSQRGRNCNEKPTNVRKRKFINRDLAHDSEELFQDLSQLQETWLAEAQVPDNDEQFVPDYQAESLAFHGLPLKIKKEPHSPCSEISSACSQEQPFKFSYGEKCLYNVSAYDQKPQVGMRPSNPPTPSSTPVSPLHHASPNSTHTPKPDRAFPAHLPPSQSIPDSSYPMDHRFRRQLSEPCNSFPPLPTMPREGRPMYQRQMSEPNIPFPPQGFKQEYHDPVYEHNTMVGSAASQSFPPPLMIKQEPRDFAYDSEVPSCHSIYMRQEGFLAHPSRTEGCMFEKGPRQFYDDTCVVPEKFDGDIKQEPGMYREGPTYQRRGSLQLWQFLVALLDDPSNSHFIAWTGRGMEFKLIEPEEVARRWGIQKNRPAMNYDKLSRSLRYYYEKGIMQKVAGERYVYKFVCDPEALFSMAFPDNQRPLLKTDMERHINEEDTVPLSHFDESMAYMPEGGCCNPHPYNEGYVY
# CRX, sequence (O43186 whole entry): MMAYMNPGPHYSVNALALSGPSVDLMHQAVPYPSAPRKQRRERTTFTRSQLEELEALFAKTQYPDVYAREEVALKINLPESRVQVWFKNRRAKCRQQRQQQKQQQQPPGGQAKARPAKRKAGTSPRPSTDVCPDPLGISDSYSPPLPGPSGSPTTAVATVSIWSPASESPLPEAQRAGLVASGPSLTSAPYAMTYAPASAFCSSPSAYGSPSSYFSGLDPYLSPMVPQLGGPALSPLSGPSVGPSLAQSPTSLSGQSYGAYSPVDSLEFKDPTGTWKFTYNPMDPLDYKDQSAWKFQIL
sequence,measurement,setting,value
GTTTAA,binding signal,FEV,"1.11 fold enrichment (6-mer frequency, TF over GST control)"
same,binding signal,ETV5,"1.07 fold enrichment (6-mer frequency, TF over GST control)"
same,binding signal,HSF1,"1.28 fold enrichment (6-mer frequency, TF over GST control)"
same,binding signal,SPIC,"1.02 fold enrichment (6-mer frequency, TF over GST control)"
same,binding signal,ELF4,"1.1 fold enrichment (6-mer frequency, TF over GST control)"
same,binding signal,ELK4,"1.14 fold enrichment (6-mer frequency, TF over GST control)"
same,binding signal,ETV2,"1.23 fold enrichment (6-mer frequency, TF over GST control)"
same,binding signal,ELF3,"1.05 fold enrichment (6-mer frequency, TF over GST control)"
same,binding signal,CRX,"1.79 fold enrichment (6-mer frequency, TF over GST control)"
same,binding signal,ETV1,"1.14 fold enrichment (6-mer frequency, TF over GST control)"
same,binding signal,ERF,"1.21 fold enrichment (6-mer frequency, TF over GST control)"
same,binding signal,ETV3L,"1.24 fold enrichment (6-mer frequency, TF over GST control)"
same,binding signal,ETS2,"1.15 fold enrichment (6-mer frequency, TF over GST control)"
same,binding signal,SPDEF,"1.05 fold enrichment (6-mer frequency, TF over GST control)"
same,binding signal,ETV7,"1.21 fold enrichment (6-mer frequency, TF over GST control)"
same,binding signal,ELF5,"1.17 fold enrichment (6-mer frequency, TF over GST control)"
same,binding signal,ETV3,"1.13 fold enrichment (6-mer frequency, TF over GST control)"
same,binding signal,ETV6,"1.13 fold enrichment (6-mer frequency, TF over GST control)"
